The results in this text go back to PubChem BioAssay (Tox21).

“And” between values parts separate entries of the source, which are not always exact repeats. Identical values can stand only once. Records with an inconclusive call do not appear. A call without a number means that no potency is given here. Some compounds were tested as several samples or in several runs, with calls that do not always agree. The source made the active and inactive calls. Calls come from the whole dose curve; as a rule, active = well fitted activation curve with a large enough effect in the repeat runs; inconclusive = weak or mixed curves; inactive = flat fitted curve, though single readings scatter.
Potency is the fitted concentration of half-maximal effect.

A short description of the assay: A CellTox Green Cytotoxicity Assay to monitor cytotoxicity in HEK293 cells - 8 hour (AID 1224884). Note: nearly all actives have a fitted effect of over 35% in size. The following applies: CellTox Green fluorescence; series mostly up to 76.8 µM. The text has this:
National Center for Advancing Translational Sciences [NCATS]
NIH Chemical Genomics Center [NCGC]
U.S. Environmental Protection Agency [EPA]
National Institutes of Environmental Health Sciences [NIEHS]
National Toxicology Program [NTP]
Cell-based models are critical for drug discovery. Determining the natural cytotoxic effects resulting from test compounds is an essential research activity. A CellTox Green Cytotoxicity Assay to monitor cytotoxicity in real time of continues cell culture during 40 hours of the compound treatment was used to screen Tox21 10K library compounds in Hek293 cells. CellTox Green Cytotoxicity Assay is a nonlytic, homogeneous, biofluorescent method to measure cytotoxicity in cell culture after experimental manipulation. The assay system uses a proprietary asymmetric cyanine dye that is excluded from viable cells but preferentially stains the dead cell's DNA. […] Viable cells produce no appreciable increases in fluorescence. Therefore, the fluorescence signal produced by the binding interaction with dead cell DNA is proportional to cytotoxicity.
The mixture of Hek293 cell suspension and reagents were dispensed at 600cells/6 ul/well in 1536-well tissue culture treated black solid bottom plates using a Multidrop dispenser. After the assay plates were incubated at a 37 C/5% CO2 incubator for 5 hours, 23 nL of compounds dissolved in DMSO, positive and negative controls was transferred to the assay plate by a pintool work station. The plates were incubated at 37 C for 40 hours. The fluorescence intensity were measured at 0h, 8h, 16h, 24h, 32h and 40h time points using ViewLux plate reader during compound treatment.
In the case of `Clc1cnc(Oc2ccc(Oc3ncc(Cl)cc3Cl)cc2)c(Cl)c1`, the Potency result is “inactive and 34.7 µM (active)”.

In the case of `COC(C)(C)CCCC(C)C/C=C/C(C)=C/C(=O)OC(C)C` (stereo not given), the Potency entry is “inactive”.

On to `FC(F)(F)c1ccc(Cl)cc1`, for which the Potency result is “inactive”.

With `COP(=S)(OC)Oc1ccc(SC)c(C)c1`, the Potency result is “inactive”.

As for `CNc1cnn(-c2cccc(C(F)(F)F)c2)c(=O)c1Cl`, the Potency result is “inactive”.

Consider `Nc1cccc(Cl)c1`, for which the Potency entry is “inactive”.

As to `C[C@H]1C(=O)O[C@@H]2CCN3CC=C(COC(=O)[C@](C)(O)[C@]1(C)O)[C@H]23`, the Potency result is “inactive”.

In the case of `Cl/C=C/Cl`, the Potency result was “inactive”.

Turning to `OC[C@@H](O)[C@H]1O[C@@H]2O[C@H](C(Cl)(Cl)Cl)O[C@@H]2[C@H]1O`, the Potency entry is “inactive”.

Turning to `O=C(O)COc1ccccc1`, the Potency entry was “inactive”.

As for `CC(=O)/C=C/c1ccccc1`, the Potency entry is “inactive”.

`Cc1cc(O)ccc1Cl`: the Potency entry was “inactive”.

Consider `COC(=O)Nc1cccc(OC(=O)Nc2cccc(C)c2)c1`, for which the Potency result was “inactive”.

Consider `O=C(O)CCCc1ccc(N(CCCl)CCCl)cc1`, for which the Potency entry was “inactive”.

For `O=[N+]([O-])c1ccc(Cl)c(Cl)c1`, the Potency entry is “inactive”.

For the compound `O=S(=O)(O)OOS(=O)(=O)O`, the Potency result was “inactive”.

For `O=C(O)Cc1ccccc1`, the Potency result was “inactive”.

Take `CCOC(=O)CC(SP(=O)(OC)OC)C(=O)OCC` (stereo not given): the Potency result is “inactive”.

Consider `ClC(Cl)c1ccccc1`, for which the Potency result is “inactive”.

For `Cc1cccc(N)c1`, the Potency result was “inactive”.

As to `O=C/C=C/c1ccccc1`, the Potency entry was “inactive”.

Take `O=C(O)c1cc(Oc2ccc(C(F)(F)F)cc2Cl)ccc1[N+](=O)[O-]`: the Potency entry is “inactive”.

Take `N#CN=C(N)N`: the Potency result was “inactive”.

As to `COS(=O)(=O)OC`, the Potency entry was “inactive”.

For `CC(=O)C1CCOC1=O` (stereo not given), the Potency entry was “inactive”.

Regarding `Cc1ccc(N=C=O)cc1N=C=O`, the Potency entry was “inactive”.

As to `CN(C)C(=O)Cl`, the Potency result is “inactive”.

For `CNC(=O)O/N=C(\SC)C(=O)N(C)C`, the Potency result is “inactive”.

Consider `C=CC(=O)OCCCCCC(C)C`, for which the Potency result is “inactive”.

Consider `OCC(O)CCl` (stereo not given), for which the Potency entry was “inactive”.

Turning to `ClCCOCCCl`, the Potency entry was “inactive”.

Consider `CNC(=O)O/N=C/C(C)(C)S(C)=O` (stereo not given), for which the Potency entry was “inactive”.

`Nc1ncc([N+](=O)[O-])s1`: the Potency entry is “inactive”.

For `OCCCCO`, the Potency result was “inactive”.

For the compound `Nc1cc(Cl)cc(Cl)c1`, the Potency entry is “inactive”.

Consider `N#Cc1cccc(C#N)c1`, for which the Potency result was “inactive”.

As to `Cc1ccccc1N`, the Potency result was “inactive”.

With `CSc1nnc(C(C)(C)C)c(=O)n1N`, the Potency result is “inactive”.

In the case of `C=CCN=C=S`, the Potency entry was “inactive”.

With `CC(C)CCCCCCOC(=O)c1ccccc1C(=O)OCCCCCCC(C)C`, the Potency entry is “inactive”.
